Results reported in PubChem BioAssay (NCATS).
Results filed as inconclusive are left out. Values without a mark were called inactive. Calls follow the shape of the dose curve; as a rule, active = well fitted cell-killing curve with a large enough effect; inconclusive = small, poorly fitted or top-dose-only effect, or effect the other way; inactive = flat fitted curve, though single readings scatter.

Test: MultiTox-Fluor Cytotoxicity Assay - LYMP1-002 - Live Cells (AID 955)
Conditions: LYMP1-002 lymphoblastoid live-cell protease fluorescence viability; series mostly up to 46.1 µM; viability change, negative = cytotoxic: at the top concentration
Excerpt: NIH Chemical Genomics Center [NCGC]
NIH Molecular Libraries Screening Centers Network [MLSCN]
National Institutes of Environmental Health Sciences [NIEHS]
National Toxicology Program [NTP]
We have developed a 1536-well cell-based assay for quantitative high throughput screening (qHTS) against a number of cell lines to determine in vitro cytotoxicity of small molecules. This particular assay uses a human lymphoblastoid cell line (LYMP1-002) purchased from Coriell Institute.
NCGC Assay Protocol Summary:
The MultiTox-Fluor Cytotoxicity Assay (Promega) is a homogeneous method to simultaneously measure the relative number of live and dead cells in culture by detecting changes in cell membrane integrity. There are two fluorogenic peptide substrates in the assay reagent. Viable cells are determined when the cell-permeant substrate (GF-AFC) enters the cell and is cleaved by protease from live cells resulting in liberated fluorophore. This live-cell protease activity restricted to viable cells is proportional to cell number. The dead cells are determined by using fluorogenic cell-impermeant peptide substrate (bis-AAF-R110) which cleaved by dead cell proteases leaking from damaged cell membrane.
Using the MultiTox-Fluor Cytotoxicity Assay, the relative number of live cells was measured in the lymphoblastoid cell line with complete culture medium following compound treatment for 16 hours. The assay was performed in opaque black Kalypsys 1536-well plates. In the screen, tetraoctylammonium bromide was used as positive control. Library compounds were measured for their ability to cause acute toxicity in the cell line, as reflected by a decrease in live cell protease activity, in a concentration-dependent manner. […] AC50 values were determined from concentration-response data modeled with the standard Hill equation.
qHTS protocol for MultiTox-Fluor Cytotoxicity assay
[Step] [Parameter] [Value] [Description]
1. Reagent; 5 uL; 2500 lymphoblastoid cells/well
2. Time; 5 hr; 37 C incubation
4. Controls; 23 nL; Tetraoctylammonium bromide 6.4pM to 92 uM
5. Time; 16 hr; 37 C incubation
6. Reagent; 5 uL; MuliTox-Fluor Assay reagent
7. Time; 60 min; Room Temperature
8. Detection; live-cell fluorescence (Ex/Em=405/510); EnVision plate reader
Keywords: cell viability, cytotoxicity, lymphoblastoid cell line, fluorescence, NTPHTS, NTPHTS_NCGC, NIEHS, EPA, DSSTox, MLSMR, MLSCN, NIH Roadmap, qHTS, NCGC
% is scaled to controls: 0 for no effect and ±100 for the full control effect.

| Compound | viability change, negative = cytotoxic [%] |
| --- | --- |
| CCCCNCC | -3.1 |
| CC(=O)OC1CC(C)OC(C)O1 (stereo not given) | 4.02 |
| Cc1c(C(=O)O)c(O)cc2c1C(=O)c1c(O)c([C@H]3O[C@H](CO)[C@@H](O)[C@H](O)[C@H]3O)c(O)c(O)c1C2=O | -8.41 |
| Nc1cc(C(=O)O)c(O)c(S(=O)(=O)O)c1 | 5.43 |
| Cc1cccnc1 | -12.8 |
| c1c[nH]cn1 | 0.82 |
| CCCCCCCCOc1ccc(C(=O)O)cc1 | 5.73 |
| Nc1ccc2c(c1)C(=O)c1ccccc1C2=O | -11.9 |
| S=C(NC1CCCCC1)NC1CCCCC1 | 1.69 |
| CC(=O)CC(=O)Nc1ccccc1 | 1.42 |
| Nc1ccccc1O | -8.03 |
| O=[N+]([O-])c1cc(Cl)c(Cl)c(Cl)c1Cl | -16.3 |
| CC(CCC(=O)O)(c1ccc(O)cc1)c1ccc(O)cc1 | -1.22 |
| NC(=O)c1ccc([N+](=O)[O-])cc1 | -0.0488 |
| CC(=O)c1ccc(Cl)c(Cl)c1Cl | 2.87 |
| O=C(O)/C=C/c1ccc(/C=C/C(=O)O)cc1 | -6.35 |
| C/C=C/C=C/C=O | -7.53 |
| CCNC(=S)NCC | -12.3 |
| O=c1[nH]ncc2ccccc12 | 5.92 |
| C=CC(C)(O)CCCC(C)CCCC(C)CCCC(C)C (stereo not given) | 7.33 |

| Compound | viability change, negative = cytotoxic [%] |
| --- | --- |
| CC(=O)OC(C(=O)c1ccccc1)c1ccccc1 (stereo not given) | 4.33 |
| O=C(O)c1ccc([N+](=O)[O-])cc1 | 0.954 |
| C=C(C#N)C(=O)OCC | -8.19 |
| c1ccc(SCCSc2ccccc2)cc1 | 5.91 |
| Nc1cc([N+](=O)[O-])ccc1O | -5.2 |
| O=C(O)c1cc(N=Nc2ccc([N+](=O)[O-])cc2)ccc1O | -13.5 |
| CCOC(=O)C1OC1c1ccccc1 (stereo not given) | 8.93 |
| Oc1ccc(O)c2c(O)cccc12 | -2.19 |
| O=CC(=O)c1ccccc1 | -4.25 |
| CCCCCCCC/C=C\CCCCCCCC(=O)N(CCO)CCO | -8.36 |
| C[C@@H]1CC2(OC(O)[C@]3(C)O[C@H]23)O[C@H]2C[C@@]3(C)[C@@H]4CC[C@H]5C(C)(C)C(O[C@@H]6OC[C@@H](O)[C@H](O)[C@H]6O)CC[C@@]56C[C@@]46CC[C@]3(C)[C@@H]12 (stereo not given in full) | -18.5 |
| CCCCOC(=O)COc1ccc(Cl)cc1Cl | -1.54 |
| OCC(CBr)(CBr)CBr | 10.7 |
| Nc1ccc(N)c(Cl)c1 | -14.7 |
| Nc1cnn([C@@H]2O[C@H](CO)[C@@H](O)[C@H]2O)c(=O)n1 | -4.78 |
| CC(C)(C)C(=O)C1C(=O)c2ccccc2C1=O | 1.07 |
| Cc1ccc(N)cc1[N+](=O)[O-] | 4.33 |
| CCCCCCCCC1CO1 (stereo not given) | 4.1 |
| CCc1ccc(C(c2ccc(CC)cc2)C(Cl)Cl)cc1 | 9.16 |
| CC(C)OCC1CO1 (stereo not given) | 8 |
